FAS-TE inh – blocks the thioesterase domain of human fatty acid synthase; inhibition, % at 15 µM; P49327; 360,000 tested, 0.67% active; AID 602261; recombinant FAS-TE, OMFH fluorogenic substrate, fluorescence endpoint;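 active = compounds whose normalised, plate-corrected inhibition of enzyme fluorescence in the single-dose primary screen is 50% or more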
ADAM10 inh – inhibitors of human ADAM10. inhibition, % at 7 µM. recombinant ADAM10, EDANS/DABCYL FRET peptide cleavage, 3 h. 370,000 tested, 0.62% active. O14672;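 active = inhibition above a per-campaign cutoff equal to the mean of compounds falling between control-based bounds plus 3 SD, cut at about 20% in these data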
ADAM17 inh – ADAM17 inhibition, QFRET primary screen; P78536; recombinant ADAM17, EDANS/DABCYL FRET peptide cleavage; inhibition, % at 6.95 µM; 370,000 tested, 0.83% active; AID 720648;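 active = inhibition above the mean of compounds lying between control limits plus 3 SD, set per campaign, cut at about 8.5% in these data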
Target sequence (P78536 215-824 limits assumed): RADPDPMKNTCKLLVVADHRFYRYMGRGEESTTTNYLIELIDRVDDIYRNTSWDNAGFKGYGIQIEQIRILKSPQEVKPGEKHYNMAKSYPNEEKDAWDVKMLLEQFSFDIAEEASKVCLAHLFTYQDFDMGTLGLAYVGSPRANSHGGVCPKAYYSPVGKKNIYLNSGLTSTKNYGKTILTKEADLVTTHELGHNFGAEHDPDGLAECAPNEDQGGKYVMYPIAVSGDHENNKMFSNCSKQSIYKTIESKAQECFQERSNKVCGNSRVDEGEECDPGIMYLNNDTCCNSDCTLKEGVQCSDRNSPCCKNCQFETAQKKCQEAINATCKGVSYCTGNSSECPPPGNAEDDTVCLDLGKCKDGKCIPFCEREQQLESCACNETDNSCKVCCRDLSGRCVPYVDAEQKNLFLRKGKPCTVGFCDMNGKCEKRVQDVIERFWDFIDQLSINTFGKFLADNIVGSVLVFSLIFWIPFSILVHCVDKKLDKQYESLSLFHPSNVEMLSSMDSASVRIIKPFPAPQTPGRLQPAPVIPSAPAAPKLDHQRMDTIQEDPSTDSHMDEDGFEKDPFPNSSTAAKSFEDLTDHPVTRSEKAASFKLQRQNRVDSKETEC
NR3A LBD binder – modulators (binders) of human NR3A ligand-binding domain. NR3A LBD differential scanning fluorimetry, Tm shift; 0% = protein alone, 100% = glycine-bound protein. Tm shift relative to glycine control, % at 25 µM. 340,000 tested, 2.5% active;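 active = melting temperature shift of at least 10% of the positive control shift, at one fixed dose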
proKLK7 act – proKLK7 (human) activation, primary screen; purified proKLK7, EDANS-DABCYL substrate fluorescence; 100% is mature enzyme control, 0% vehicle; activation, % at 7 µM; 370,000 tested, 0.9% active;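 active = activation above the mean of all tested compounds plus 3 SD, computed per campaign excluding outliers beyond control limits, cut at about 13% in these data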
Large screens that a line does not name were inactive. In the library only some 4.6% were active in any assay of this set; here they are far more common.

C=CCC[C@@H](Cc1ccc(F)cc1)C(=O)OCCNC(=O)[C@@H](CC=C)CC(=O)N[C@@H](CO)Cc1ccccc1	NR3A LBD binder 23
CN1CCN(S(=O)(=O)c2ccc(-c3ccc(Cl)cc3)cc2)CC1	none
Fc1ccc(Nc2ccc(-c3ccc(F)cc3)nn2)cc1	NR3A LBD binder 26.3
COc1ccc(Cl)cc1Nc1nc(NCCO)nc(N2CCCC2)n1	none
C=CCn1c(SCC(N)=O)nnc1-c1ccc(C)cc1	none (no result: FAS-TE inh, NR3A LBD binder)
Cc1ccc(C(=O)/C=C/c2ccc3c(c2)OCCO3)c(O)c1	none
C#CCN1CC(N(C)CCOC(=O)c2cccs2)CS1(=O)=O (stereo unspecified)	none (no result: FAS-TE inh, NR3A LBD binder)
O=C(Nc1cccc([N+](=O)[O-])c1)c1ccc(-c2ccccc2)cc1	NR3A LBD binder 25
CCc1nnc(NC(=O)CSc2ccc(-c3nc4ccccc4[nH]3)cn2)s1	NR3A LBD binder 19
Cn1ncc2c(Nc3ccccc3Br)ncnc21	NR3A LBD binder 14
CC1(C)CC(=O)C=C(Nc2ccccc2NC(=O)c2cccc(F)c2F)C1	none (no result: FAS-TE inh, NR3A LBD binder)
O=C(Nc1cccnc1)c1cc2c(s1)-c1ccccc1OC2	NR3A LBD binder 35
Cc1ccc(CN(C)C(=O)c2ccc(S(=O)(=O)N(C)c3ccccc3)cc2)o1	NR3A LBD binder 22
Cc1ccc(N(CC(=O)N/N=C/c2ccc(OC3CSC3)cc2)S(=O)(=O)c2ccccc2)cc1	none
CCn1c(SCC(=O)Nc2ccc(C(N)=O)cc2)nc2sc(C)c(C)c2c1=O	none (no result: FAS-TE inh, NR3A LBD binder)
COc1ccccc1-c1nnc(SCC(=O)NCc2c(C)c(Cl)cc(C(C)C)c2O)o1	NR3A LBD binder 23.0
O=C(Nc1cccc2ncccc12)c1ccc(F)cc1	NR3A LBD binder 12
CSc1cccc(NS(=O)(=O)c2ccccc2)c1	NR3A LBD binder 20
O=C(NN1C(=O)/C(=C/c2cccc(O)c2)SC1=S)c1ccccc1O	NR3A LBD binder 23
O=C(NCc1cccc(F)c1)c1ccc(N2C(=O)Cn3c(cc4sccc43)C2=O)cc1	NR3A LBD binder 17
C[C@@H]1CN([C@@H](C)CO)C(=O)CCCn2cc(nn2)CO[C@H]1CN(C)C(=O)Nc1ccccc1F	none (no result: FAS-TE inh, NR3A LBD binder)
COCCCn1c2nc3ccccc3nc2c2c(=O)n(CC3CCCO3)cnc21 (stereo unspecified)	none
Cc1nc(N2CCC(C)CC2)c(C#N)c(C)c1[N+](=O)[O-]	none
CC(=O)Nc1ccc(NC(=O)/C=C/c2ccc(Cl)cc2)cc1	NR3A LBD binder 13
N=c1oc2cc(O)ccc2cc1C(=O)Nc1ccc(Cl)cc1	NR3A LBD binder 20
Nc1nc(N)nc(-c2ccc(Oc3ccccc3)cc2)n1	none
Cc1ccc(-n2[nH]c(C)c(/C=C3/C=Nc4ccccc43)c2=O)cc1C	NR3A LBD binder 15
CCCCNC(=O)CC1Nc2ccccc2NC1=O (stereo unspecified)	NR3A LBD binder 20.1
CCOc1ccc(C(=O)Nc2ccc3c(c2)OCCO3)cc1OC	none
CN(C)S(=O)(=O)c1ccc(C(=O)Nc2nc(-c3ccccc3)c(C(=O)c3ccccc3)s2)cc1	NR3A LBD binder 22
CSc1ccccc1OCc1cc(C(=O)NCCn2nc(C)cc2C)no1	none
Nc1c2c(nc3sc4c(c13)CCCC4)-c1ccccc1CC2	NR3A LBD binder 22.5
O=C(c1ccncc1)N1CC[C@H]2[C@H](CCCN2Cc2cc(F)cc(F)c2)C1	none (no result: FAS-TE inh, NR3A LBD binder)
Cc1ccc2nc(/C(C#N)=C\c3ccc(Oc4ccc([N+](=O)[O-])cn4)cc3)[nH]c2c1	NR3A LBD binder 12
CC(=O)Nc1ccc(NC(=O)c2ccc(S(=O)(=O)N(C)c3ccccc3)cc2)cc1	none
COc1ccc(OC)c(S(=O)(=O)N2CCCCC2C(=O)N2CCN(CCO)CC2)c1 (stereo unspecified)	none (no result: FAS-TE inh, NR3A LBD binder)
Cc1ccc(C)c(NC(=O)CSc2n[nH]c(-c3ccccn3)n2)c1	none
CCOc1ccccc1N1C(=O)CC(N(O)c2ccccc2)C1=O (stereo unspecified)	proKLK7 act 67
COc1ccc(N=C2NN=C(c3c(C)[nH]c4ccccc34)CS2)cc1	none
O=C(c1cc([N+](=O)[O-])ccc1N1CCOCC1)N1CCCCC1	none
CC(C)C[C@H]1COc2cc(Br)ccc2S(=O)(=O)N1Cc1cn(Cc2ccco2)nn1	none (no result: FAS-TE inh, NR3A LBD binder)
O=C(CN1C(=O)S/C(=C\c2ccccc2)C1=O)NNC(=O)c1ccccc1O	none
CCOc1ccc(-c2cccc(NS(=O)(=O)c3cc([N+](=O)[O-])ccc3C)c2)nn1	NR3A LBD binder 11
N#Cc1ccc(/C=C2\CC3(OC(=O)C4CCCCC4)CCCN2C3)cc1 (stereo unspecified)	none (no result: FAS-TE inh, NR3A LBD binder)
COc1cccc2cc(-c3nnc(SCC(=O)Nc4cc(C(F)(F)F)ccc4Cl)n3N)oc12	NR3A LBD binder 11
Fc1ccccc1NC(=S)Nc1ccc(Br)cc1	NR3A LBD binder 25
COc1ccc(OC)c(NC(=O)c2cc(-c3cc(Cl)ccc3O)n[nH]2)c1	NR3A LBD binder 33
COc1ccccc1OCCNc1cc(N2CCCCC2)ccc1[N+](=O)[O-]	none
COC(=O)c1cc2c(c3c4cc(C)ccc4n(C(=O)c4ccccc4)c13)C(=O)N(Cc1ccccc1)C2	none (no result: FAS-TE inh, NR3A LBD binder)
C[C@H]1CCCC(=O)N[C@@H](c2ccccc2)[C@@H](C)CCCC(=O)N[C@H]1c1ccccc1	none (no result: FAS-TE inh, NR3A LBD binder)
O=C(Nc1cccc(S(=O)(=O)N2CCOCC2)c1)c1ccc(Cl)c([N+](=O)[O-])c1	none
CN(CCc1ccccc1)C(=O)c1ccc(NC(=O)Cc2ccc(NC(=O)C3CCCN(C(=O)CCc4ccccc4)C3)cc2)cc1 (stereo unspecified)	NR3A LBD binder 11
COC(=O)[C@]12C[C@H](CC(=O)N3CCC(c4ccccc4)CC3)C(=O)N(Cc3ccc4c(c3)OCO4)C1=C[C@H](C(C)(C)C)O[C@@H]2C	none (no result: FAS-TE inh, NR3A LBD binder)
Cc1ccc(Cn2cc(CN(C3CC3)S(=O)(=O)c3ccccc3Br)nn2)cc1	none (no result: FAS-TE inh, NR3A LBD binder)
Cc1ccccc1NC(=O)CSc1nc(N)c2c3c(sc2n1)CSC(C)(C)C3	none
CC(=O)c1ccc(NC(=O)CSc2nnc(NC(=O)C3CC3)s2)cc1	NR3A LBD binder 25
O=C(CC1Nc2ccccc2NC1=O)Nc1cc(Cl)cc(Cl)c1 (stereo unspecified)	NR3A LBD binder 29.3
Cc1ccc2nc(-c3cccc(N)c3)[nH]c2c1	none
CC(=O)N1CCN(c2ccc(NC(=O)c3ccc(Cl)c([N+](=O)[O-])c3)cc2)CC1	NR3A LBD binder 15
O=C(OC(C(=O)Nc1ccc(Cl)c(C(F)(F)F)c1)c1ccccc1)C1=COCCO1 (stereo unspecified)	NR3A LBD binder 12.6
COc1ccc(C(=O)N/N=C(/C)c2cccc(NC(=O)C(F)(F)F)c2)cc1	NR3A LBD binder 10
COc1ccc(CNC(=O)CN2CCN(S(=O)(=O)c3cc(Br)ccc3Br)CC2)cc1OC	none

Screening data deposited in PubChem by several laboratories.
